In ChEMBL document CHEMBL3988442, “University of Dundee, Small-Polar-MMV Screening Library” (2021):

Tests used:
[1] = target: T1, Aspartate--tRNA(Asp/Asn) ligase (Mycobacterium tuberculosis (strain ATCC 25618 / H37Rv)) (UniProt P9WFW3); experiment: Assay for Asp RNA synthetase-1 from Mycobacterium tuberculosis; type: functional; design: scale not given: direction of the effect not stated beside the values; settings: 30 µM; also: in the data most compounds retested in dose-response had high values
T1 sequence (whole entry): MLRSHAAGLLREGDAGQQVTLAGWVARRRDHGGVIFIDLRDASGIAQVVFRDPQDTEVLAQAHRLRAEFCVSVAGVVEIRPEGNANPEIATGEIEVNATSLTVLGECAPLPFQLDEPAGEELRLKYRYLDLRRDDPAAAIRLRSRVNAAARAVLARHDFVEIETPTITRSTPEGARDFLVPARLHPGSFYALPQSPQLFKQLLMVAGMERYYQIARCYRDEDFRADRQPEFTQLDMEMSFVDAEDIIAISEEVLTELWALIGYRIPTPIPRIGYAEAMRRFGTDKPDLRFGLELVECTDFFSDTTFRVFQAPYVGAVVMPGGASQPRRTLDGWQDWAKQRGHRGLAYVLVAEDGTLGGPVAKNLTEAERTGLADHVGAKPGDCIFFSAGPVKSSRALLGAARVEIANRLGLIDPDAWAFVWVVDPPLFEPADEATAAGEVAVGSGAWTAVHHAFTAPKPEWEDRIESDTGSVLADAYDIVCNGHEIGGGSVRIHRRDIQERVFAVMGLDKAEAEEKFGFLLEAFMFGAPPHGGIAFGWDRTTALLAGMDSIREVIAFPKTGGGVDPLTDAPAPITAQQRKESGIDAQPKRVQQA

[2] = target: Shiga toxin 2 (Escherichia coli O157:H7) (UniProt P09385+P09386); experiment: E. coli 0.157:H7 Shiga Toxin SOP - stx2 screening assay; type: functional; design: scale not given: direction of the effect not stated beside the values; settings: 30 µM

Question: What does the source list for Cc1cc(C(=O)N2CCCC2c2nnc3n2CCCCC3)no1 (stereo not given)?
Answer: Percent Effect [1]: -2.81%; Percent Effect [2]: -2.64%

Question: Which results are given for CC(C)c1nn(C)c(N(C)C)c1CNCc1ccccc1CN(C)C?
Answer: Percent Effect [1]: -0.745%; Percent Effect [2]: 23.7%

Question: CSCc1cccc(S(=O)(=O)NCCCN2CCOCC2)c1 was tested. Which Percent Effect [1] did it give?
Answer: 13.9%

Question: What about the Percent Effect [2] of the same compound?
Answer: -32.1%

Question: Which results are given for COCCNc1ccc(CNC(=O)Nc2cn[nH]c2)cc1?
Answer: Percent Effect [1]: -0.4%; Percent Effect [2]: -2.17%

Question: For Cc1noc(C)c1-c1cncc(C2CCCN2Cc2cncnc2)n1 (stereo not given), which Percent Effect [1] is on record?
Answer: -2.78%

Question: What about the Percent Effect [2] of the same compound?
Answer: 0.369%

Question: How did the Percent Effect [1] turn out when CCOC(=O)c1sc2ccsc2c1CN was run?
Answer: -0.321%

Question: And the Percent Effect [2]?
Answer: 42.1%

Question: Which Percent Effect [1] does the source give for CC(C)N(C)Cc1cnc2n1CCN(C(=O)NC1CCCC1)C2 here?
Answer: -1.4%

Question: And the Percent Effect [2]?
Answer: -28.1%

Question: CC(C)c1cc(NCC(O)c2ccc(F)cc2)n2nccc2n1 (stereo not given) was tested. Which Percent Effect [1] did it give?
Answer: -1.84%

Question: What about the Percent Effect [2] of the same compound?
Answer: 7.39%

Question: For CC1CCCN(Cc2csc(-c3ncccn3)n2)CC1 (stereo not given), which Percent Effect [1] is on record?
Answer: -2.94%

Question: What about the Percent Effect [2] of the same compound?
Answer: -26.7%

Question: Which results are given for CCC(=O)N1CCc2nc3cc(OC)c(OC)cc3c(=O)n2CC1?
Answer: Percent Effect [1]: -5.4%; Percent Effect [2]: -7.9%

Question: How did the Percent Effect [1] turn out when CCc1ncnc2c1CCN(Cc1ccccn1)CC2 was run?
Answer: 0.378%

Question: What about the Percent Effect [2] of the same compound?
Answer: -29.9%

Question: What does the source list for CCn1cc(NC(=O)NCC(c2cccc(F)c2)N(C)C)cn1 (stereo not given)?
Answer: Percent Effect [1]: -4.28%; Percent Effect [2]: 21.4%

Question: Which results are given for COc1ccc(C(=O)NCC(c2cccn2C)N2CCCC2)c(OC)c1 (stereo not given)?
Answer: Percent Effect [1]: -4.85%; Percent Effect [2]: -22.3%

Question: Which results are given for O=C(CCNCC(F)(F)F)N1CCC(Nc2cccnn2)CC1?
Answer: Percent Effect [1]: 2.25%; Percent Effect [2]: -14.2%

Question: Which results are given for O=C(Nc1ccc(F)cc1)N1C[C@H]2C[C@H](C(=O)N3CCOCC3)[C@@H](C1)O2?
Answer: Percent Effect [1]: 0.452%; Percent Effect [2]: -11.7%

Question: With COCC(=O)N1Cc2cnc(Cc3ccc(OC)cc3)nc2C1 as the compound, how does the Percent Effect [1] read?
Answer: 2.73%

Question: And the Percent Effect [2]?
Answer: -8.2%

Question: Fc1cccc(Oc2ccc(CNCC3CNc4ccnn4C3)cn2)c1 (stereo not given) was tested. Which Percent Effect [1] did it give?
Answer: -6.37%

Question: What about the Percent Effect [2] of the same compound?
Answer: -101%

Question: COCCCNC(=O)CN(C)C(=O)c1cc(C)sc1C was tested. Which Percent Effect [1] did it give?
Answer: -2.19%

Question: What about the Percent Effect [2] of the same compound?
Answer: 10.4%

Question: Which Percent Effect [1] does the source give for O=C(Cc1cccs1)N1CC[C@H]2[C@@H]1CCC(=O)N2c1cccnc1 here?
Answer: -1.62%

Question: What about the Percent Effect [2] of the same compound?
Answer: -9.24%

Question: How did the Percent Effect [1] turn out when Cc1cccc(-c2noc(CN3CC(n4cc(C)cn4)C3)n2)c1 was run?
Answer: -0.577%

Question: What about the Percent Effect [2] of the same compound?
Answer: -2.34%
